Source: PubChem BioAssay
A selection: hits, their analogues and other compounds. The true share with any hit is near 3.3%.
AmpC inh no detg: AmpC beta-lactamase inhibition without detergent. P00811. AmpC nitrocefin hydrolysis, absorbance 480 nm, 0.0001% Triton. AID 485341. 0.52% of 330,000 active. Potency, µM (series often up to 57.1 µM), hits mostly inhibitors; also: nearly all actives have a fitted effect of over 20% in size
Target sequence (P00811 whole entry, looked up): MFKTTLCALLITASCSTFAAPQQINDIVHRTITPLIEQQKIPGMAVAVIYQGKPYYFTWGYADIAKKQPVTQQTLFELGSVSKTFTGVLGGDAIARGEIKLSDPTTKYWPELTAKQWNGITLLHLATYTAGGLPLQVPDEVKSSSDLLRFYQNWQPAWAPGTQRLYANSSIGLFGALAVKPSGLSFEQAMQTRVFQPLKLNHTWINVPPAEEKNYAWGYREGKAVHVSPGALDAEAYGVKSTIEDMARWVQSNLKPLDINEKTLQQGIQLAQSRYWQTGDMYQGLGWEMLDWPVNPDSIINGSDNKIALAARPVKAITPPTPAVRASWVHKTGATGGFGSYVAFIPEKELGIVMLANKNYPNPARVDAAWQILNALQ
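AmpC (5.3 nM in the dispensed reagent) in 20 mM phosphate pH 7.0 with 0.01% (detergent screen) or 0.0001% Triton X-100 was preincubated with compounds for 15 min at room temperature. Nitrocefin was then added from an 800 uM solution, and hydrolysis was followed at 480 nm.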
Sm TGR inh: S. mansoni TGR enzyme inhibition; Q962Y6; purified TGR, DTNB reduction, TNB absorbance 405 nm; Potency, µM (titrated, usually from 114 µM), usual class: inhibitors; 3% of 360,000 active; also: nearly all actives have a fitted effect of over 60% in size
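First, TGR (20 nM dispensed) and NADPH were mixed with compound. Second, a 15 min room-temperature incubation followed. Third, further NADPH and then DTNB were added to start the reaction. Finally, TNB absorbance was monitored kinetically.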
AmpC inh detg: AmpC beta-lactamase inhibition with detergent present; P00811; AmpC hydrolysis of nitrocefin, absorbance 480 nm, 0.01% Triton; Potency, µM (titrated, usually from 114 µM), actives largely listed as inhibitors; 0.041% of 370,000 active; AID 485294; also: nearly all actives have a fitted effect of over 25% in size
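AmpC (5.3 nM in the dispensed reagent) in 20 mM phosphate pH 7.0 with 0.01% (detergent screen) or 0.0001% Triton X-100 was preincubated with compounds for 15 min at room temperature. Nitrocefin was then added from an 800 uM solution, and hydrolysis was followed at 480 nm.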
Numbers stand for hits. Calls follow the shape of the dose curve; as a rule, active = well fitted curve in the direction sought with a large enough effect; inconclusive = small, poorly fitted or top-dose-only effect, or another doubt; inactive = no such curve, though single readings can be large; an effect the other way counts as inactive or inconclusive.

What do the screens show for `O=C(O)c1c2c(nc3ccc(S(=O)(=O)N4CCC(C(=O)NC5CCCC5)CC4)cc13)CCCCC2`?
AmpC inh no detg: 25µM; Sm TGR inh: inactive; AmpC inh detg: inactive

What do the screens show for `Oc1cccc2cccnc12`?
AmpC inh no detg: inactive; Sm TGR inh: inactive; AmpC inh detg: inactive

Results for Cc1cc([N+](=O)[O-])c2ccccc2[n+]1[O-] ?
AmpC inh no detg: inactive; Sm TGR inh: 13µM; AmpC inh detg: inactive

How did CCOC(=O)N1CCC(N2CCN(Cc3ccc(C)o3)C(CCO)C2)CC1 (stereo not given) do in these assays?
AmpC inh no detg: inactive; Sm TGR inh: inactive; AmpC inh detg: inactive

How did COc1cc(OC)c(NC(=O)N2CCC(CN3CCOCC3)CC2)cc1Cl do in these assays?
Sm TGR inh: inactive; AmpC inh detg: inactive

How did C/C(O)=C(/C#N)c1nc2ccccc2[nH]1 do in these assays?
AmpC inh no detg: inactive; Sm TGR inh: inactive; AmpC inh detg: inactive

Results for O=C(NCc1ccc(F)cc1Cl)c1ccc(CSCc2ccccc2Cl)o1 ?
Sm TGR inh: inactive; AmpC inh detg: inactive

What do the screens show for `O=C1CCCC(=O)C1CS(=O)(=O)c1ccccc1`?
AmpC inh no detg: inactive; Sm TGR inh: 2.2µM; AmpC inh detg: inactive

What do the screens show for `O=C1CC(c2ccc(Cl)cc2)CC(=O)C1CS(=O)(=O)c1ccccc1` (stereo not given)?
AmpC inh no detg: inactive; Sm TGR inh: 0.63µM; AmpC inh detg: inactive

Results for N#CC(C#N)=Cc1cn(-c2ncc(C(F)(F)F)cc2Cl)c2ccccc12 ?
AmpC inh no detg: inactive; Sm TGR inh: 7.1µM; AmpC inh detg: inactive

What do the screens show for `Cc1cccc(N2C(=O)/C(=C/c3ccc(CN(CCC#N)S(C)(=O)=O)o3)C(=O)NC2=S)c1`?
AmpC inh no detg: inactive; Sm TGR inh: 8.9µM; AmpC inh detg: inconclusive

How did Cc1ccc(S(=O)(=O)NCC(=O)OCc2nnc(-c3ccccc3)o2)cc1 do in these assays?
AmpC inh no detg: inactive; Sm TGR inh: inactive; AmpC inh detg: inactive

Results for O=C(/C=C/c1ccco1)Nc1ccc2c(c1)OCCO2 ?
AmpC inh no detg: inactive; Sm TGR inh: 20µM; AmpC inh detg: inactive

How did Cc1nn(-c2ccccc2)c(C)c1-c1nnc(-c2c(C)nn(-c3ccccc3)c2C)o1 do in these assays?
AmpC inh no detg: inactive; Sm TGR inh: inactive; AmpC inh detg: inactive

What do the screens show for `C/C(=N\NC(=O)C1CCCN(S(=O)(=O)c2ccccc2)C1)c1ccccn1` (stereo not given)?
AmpC inh no detg: 3.2µM; Sm TGR inh: inactive; AmpC inh detg: inactive

What do the screens show for `CC(=O)Nc1ccc(N=NN2CCOCC2)cc1`?
AmpC inh no detg: inactive; Sm TGR inh: 8.9µM; AmpC inh detg: inconclusive

Results for Cc1cccc(OCC(=O)Nc2ccc(-c3nc4cc(C)ccc4o3)c(O)c2)c1 ?
Sm TGR inh: inactive; AmpC inh detg: inactive

What do the screens show for `O=C(NCc1ccco1)C1CCN(C(=O)c2ccc(Cl)cc2Cl)CC1`?
AmpC inh no detg: inactive; Sm TGR inh: inconclusive; AmpC inh detg: inactive

How did CCCN1C(C(=O)c2ccccc2)=C(OC(=O)COc2ccc(C)cc2)c2ccccc2S1(=O)=O do in these assays?
Sm TGR inh: 10µM; AmpC inh detg: inactive

Results for CCn1c(=S)sc2c(=O)n(CC(=O)Nc3ccc(Cl)cc3)c(C)nc21 ?
AmpC inh no detg: 7.08µM; Sm TGR inh: inactive; AmpC inh detg: inactive

How did Cc1ccc2cccc(NC(=O)c3cccc4c(Cl)cccc34)c2n1 do in these assays?
Sm TGR inh: inactive; AmpC inh detg: inactive

What do the screens show for `Cc1ccc(S(=O)(=O)n2c(C)nc3cc(C)ccc32)cc1`?
AmpC inh no detg: inactive; Sm TGR inh: inactive; AmpC inh detg: inactive

How did Cc1ccc(CNc2ccc3c(c2)OCO3)c(C)c1 do in these assays?
Sm TGR inh: 40µM; AmpC inh detg: inactive

Results for O=C(COC(=O)/C=C/c1ccco1)Nc1ncc(Cl)cc1Cl ?
AmpC inh no detg: inactive; Sm TGR inh: 45µM; AmpC inh detg: inactive

Results for COc1cc(NC(=O)c2cc3c(=O)n(Cc4ccco4)ccc3nc2C)cc(OC)c1OC ?
Sm TGR inh: inactive; AmpC inh detg: inactive

What do the screens show for `COC(=O)c1cc(NC(=O)c2ccc(C)cc2)c(=O)oc1C`?
AmpC inh no detg: inactive; Sm TGR inh: inactive; AmpC inh detg: inactive

Results for Cc1oc(-c2ccccc2Cl)nc1CS(=O)CC(=O)NCc1ccc(Cl)cc1 (stereo not given) ?
AmpC inh no detg: inactive; Sm TGR inh: inactive; AmpC inh detg: inactive

What do the screens show for `Cn1nnc2c(N3CCCCC3)ncnc21`?
Sm TGR inh: inactive; AmpC inh detg: inactive

What do the screens show for `COc1ccc(CCn2c(C)cc(C(=O)COC(=O)c3ccc(NC(=O)CC#N)cc3)c2C)cc1`?
AmpC inh no detg: 18µM; Sm TGR inh: inactive; AmpC inh detg: inactive

How did CCS(=O)(=O)c1ccc(N=Nc2ccc(O)c3ncccc23)c(OC)c1 do in these assays?
AmpC inh no detg: inactive; Sm TGR inh: inactive; AmpC inh detg: inactive

How did CCn1c(=S)sc2c(=O)n(CC(=O)Nc3ccccc3C(F)(F)F)c(C)nc21 do in these assays?
AmpC inh no detg: inactive; Sm TGR inh: inactive; AmpC inh detg: inactive

How did Cc1ccc(CNC(=O)C(C)n2ccc3cc(S(=O)(=O)N4CCCC4)ccc32)cc1 (stereo not given) do in these assays?
Sm TGR inh: inactive; AmpC inh detg: inactive

What do the screens show for `Cc1ccccc1-c1nc(CS(=O)(=O)CC(=O)N2CCc3ccccc32)c(C)o1`?
AmpC inh no detg: inactive; Sm TGR inh: inactive; AmpC inh detg: inconclusive

Results for COc1ccc(C)cc1NC(=O)C(=O)NCC1(c2ccccc2)CCCC1 ?
Sm TGR inh: inactive; AmpC inh detg: inactive

What do the screens show for `COc1ccc(-c2nc3c(c(SCC(=O)N4CCCCC4)n2)Cc2cc(C)ccc2O3)cc1`?
Sm TGR inh: inactive; AmpC inh detg: inactive

How did CCN1C(=O)C(=Cc2ccc(N3CCOCC3)o2)C(=O)N(CC)C1=S do in these assays?
AmpC inh no detg: inactive; Sm TGR inh: inactive; AmpC inh detg: inactive

How did NC(=O)c1ccccc1NC(=O)/C=C/C(=O)O do in these assays?
AmpC inh no detg: inactive; Sm TGR inh: inactive; AmpC inh detg: inactive

Results for COc1ccc(C(=O)c2cccc(C(=O)c3ccc(OC)c(C)c3)c2)cc1C ?
AmpC inh no detg: inactive; Sm TGR inh: inactive; AmpC inh detg: inactive

What do the screens show for `CC(=O)OC1COC(n2c(O)c(N=NC(N)=S)c3ccccc32)C(OC(C)=O)C1OC(C)=O` (stereo not given)?
AmpC inh no detg: inactive; Sm TGR inh: inactive; AmpC inh detg: inactive

Results for Cc1oc(-c2cccs2)nc1CS(=O)CC(=O)NCc1ccc2c(c1)OCO2 (stereo not given) ?
AmpC inh no detg: inactive; Sm TGR inh: 39.8µM; AmpC inh detg: inactive

Results for CC(=O)Nc1ccc(S(=O)(=O)N2CCC(n3c(C)nc4cccnc43)CC2)cc1 ?
Sm TGR inh: inactive; AmpC inh detg: inactive
